The panel holds about 83,000 compounds, 20% with a hit somewhere; the sample as a whole holds those more often.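 Negative percent growth values reflect cell death: -40 means 40% of the cells present at the start died, and -100 means all died.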 A number with no mark means an inactive call. The source made the active and inactive calls. How the source made its calls: active means growth percent below 10; inactive means the rest.

From PubChem BioAssay (NCI) come the findings set out here.

Test systems include SK-MEL-2 melanoma; EKVX NSCLC; SN12C renal; TK-10 renal; ACHN renal; CAKI-1 renal; A498 renal; CCRF-CEM leukemia; MOLT-4 leukemia; RPMI-8226 leukemia; OVCAR-5 ovarian; OVCAR-4 ovarian; SK-OV-3 ovarian; OVCAR-3 ovarian; HS 578T breast; SR leukemia; OVCAR-8 ovarian; IGROV1 ovarian; NCI/ADR-RES ovarian; UO-31 renal.
Holding throughout (assay): NCI-60 one-dose screen, 48 h (100 = growth as untreated, 0 = no growth, -100 = all killed)
What all share (conditions): 10 µM

As for `O=c1c(Br)ccc(Br)cc1Br`, the growth with SK-MEL-2 melanoma is -73.3% (active); with EKVX NSCLC, 99.1%; in the experiment with SN12C renal, 4.44% (active); in the experiment with TK-10 renal, -44.5% (active); with ACHN renal it was -79.1% (active); in the experiment on CAKI-1 renal, -81.3% (active). For the same compound, the growth in the experiment on A498 renal was 93%; in the experiment with CCRF-CEM leukemia, -41.4% (active); with MOLT-4 leukemia it was -36.8% (active); in the experiment with RPMI-8226 leukemia it was -51.2% (active); in the experiment with OVCAR-5 ovarian it was 4.49% (active); in the experiment with OVCAR-4 ovarian it was -92.8% (active). The growth is 112% with SK-OV-3 ovarian, -94.8% (active) in the experiment on OVCAR-3 ovarian and 43.4% with HS 578T breast.
In the case of `CC[N+](CC)=c1ccc2nc3c(cc(NCc4ccccc4)c4ccccc43)oc-2c1`, the growth is -80.1% (active) in the experiment with SK-MEL-2 melanoma; -96.7% (active) with EKVX NSCLC; -85.9% (active) in the experiment with SN12C renal; -10.6% (active) in the experiment on TK-10 renal; -77.9% (active) in the experiment on ACHN renal; -70.8% (active) with CAKI-1 renal. For the same compound, the growth in the experiment with A498 renal was 44.8%; with CCRF-CEM leukemia, 19%; with MOLT-4 leukemia, 2.86% (active); in the experiment with SR leukemia, -9.48% (active); in the experiment with RPMI-8226 leukemia, -21.1% (active); with OVCAR-8 ovarian, -27.2% (active). In addition, the growth in the experiment with OVCAR-5 ovarian is -91.4% (active); with OVCAR-4 ovarian, -93.1% (active); with SK-OV-3 ovarian, -8.74% (active); in the experiment on IGROV1 ovarian it was -94.5% (active); in the experiment with OVCAR-3 ovarian, -54.9% (active); in the experiment on HS 578T breast, -20.4% (active). Also, the growth in the experiment with NCI/ADR-RES ovarian is -7.86% (active).
For `CS(=O)(=O)c1nccc(-c2c(-c3cccc(OCCN4CCOCC4)c3)nc3sccn23)n1`, the growth is 102% in the experiment with SK-MEL-2 melanoma; 101% in the experiment on EKVX NSCLC; 96.8% in the experiment on SN12C renal; 68.5% with UO-31 renal; 90.9% in the experiment with ACHN renal; 85.3% with CAKI-1 renal. Moreover, the growth in the experiment with A498 renal is 59.2%; in the experiment with MOLT-4 leukemia, 93.9%; in the experiment with SR leukemia, 78.3%; with RPMI-8226 leukemia, 47.8%; with OVCAR-8 ovarian, 92.1%; in the experiment on OVCAR-5 ovarian, 96.6%. In addition, the growth with OVCAR-4 ovarian is 76.8%; with SK-OV-3 ovarian it was 84.9%; with IGROV1 ovarian, 80.2%; in the experiment with OVCAR-3 ovarian, 94.8%; in the experiment on HS 578T breast, 88.7%; in the experiment on NCI/ADR-RES ovarian, 93.3%.
As for `Cc1ccc(C)c(COc2cc(NC(=O)c3ccc4c(c3)OCO4)ccc2N(C)S(C)(=O)=O)c1`, the growth is 37.6% in the experiment on SK-MEL-2 melanoma; 29.6% with EKVX NSCLC; 27.2% in the experiment on SN12C renal; 54.1% with TK-10 renal; 29.3% in the experiment on ACHN renal; 15.6% in the experiment with CAKI-1 renal. For the same compound, the growth in the experiment on A498 renal was -11.3% (active); with CCRF-CEM leukemia, 13.2%; with MOLT-4 leukemia, 7.75% (active); in the experiment on SR leukemia it was 13.2%; in the experiment with RPMI-8226 leukemia, 24.9%; in the experiment with OVCAR-8 ovarian, 24.9%. The growth in the experiment on OVCAR-5 ovarian is 30.7%; with OVCAR-4 ovarian, 29.7%; in the experiment with SK-OV-3 ovarian, -21% (active); with OVCAR-3 ovarian, -20.6% (active); in the experiment on HS 578T breast, -32.9% (active); in the experiment on NCI/ADR-RES ovarian it was -5.26% (active).
For `COc1ccccc1N1CCCSC1=Nc1ccccc1`, the growth is 121% in the experiment with SK-MEL-2 melanoma; 110% in the experiment with EKVX NSCLC; 91.6% in the experiment on SN12C renal; 81.2% in the experiment on UO-31 renal; 114% in the experiment with ACHN renal; 99.8% in the experiment on A498 renal. For the same compound, the growth in the experiment on MOLT-4 leukemia was 62.1%; in the experiment on RPMI-8226 leukemia, 43.6%; in the experiment with OVCAR-8 ovarian, 104%; with OVCAR-5 ovarian, 93.9%; in the experiment with SK-OV-3 ovarian, 113%; in the experiment with OVCAR-3 ovarian, 94.1%. In addition, the figures for the growth in the experiment with HS 578T breast and in the experiment on NCI/ADR-RES ovarian were 117% and 103%, respectively.
`CC(=O)OC1CC2C(C)(C)CCC[C@]2(C)C2=C1C(O)=C(C(C)C)C(=O)C2=O` (some centres undefined): the growth in the experiment on SK-MEL-2 melanoma was -2.83% (active); in the experiment on EKVX NSCLC it was -15.7% (active); in the experiment on SN12C renal, 3.28% (active); in the experiment with TK-10 renal, 22.5%; in the experiment on ACHN renal, -95.3% (active); in the experiment with CAKI-1 renal, -5.22% (active). Further, the growth in the experiment on CCRF-CEM leukemia is 26.8%; with MOLT-4 leukemia it was 17.4%; with SR leukemia, 2.66% (active); in the experiment on RPMI-8226 leukemia, 4.43% (active); in the experiment with OVCAR-8 ovarian it was 13.4%; in the experiment with OVCAR-5 ovarian it was -39.3% (active). Further, the growth in the experiment on SK-OV-3 ovarian is 19.3%; with OVCAR-3 ovarian it was -54% (active); with HS 578T breast, 28.9%; in the experiment with NCI/ADR-RES ovarian, 3.62% (active).
Turning to `COc1ccc2c(c1)C(CC(=O)NN)CCC2` (centres undefined), the growth in the experiment on SK-MEL-2 melanoma is 108%; with EKVX NSCLC, 109%; with SN12C renal it was 104%; in the experiment on TK-10 renal, 98.7%; with ACHN renal, 99.6%; with CAKI-1 renal it was 91.2%. For the same compound, the growth with A498 renal was 93.2%; with CCRF-CEM leukemia it was 100%; with MOLT-4 leukemia, 86.8%; in the experiment with RPMI-8226 leukemia, 113%; in the experiment with OVCAR-5 ovarian, 100%; with OVCAR-4 ovarian it was 110%. Also, the growth with SK-OV-3 ovarian was 115%; in the experiment with OVCAR-3 ovarian, 112%; in the experiment with HS 578T breast, 102%; with NCI/ADR-RES ovarian it was 108%.
`NS(=O)(=O)c1ccc(N2N=C(c3ccccc3)CCC2=O)cc1`: the growth in the experiment with SK-MEL-2 melanoma is 107%; in the experiment on EKVX NSCLC it was 130%; in the experiment on SN12C renal, 101%; in the experiment with UO-31 renal, 104%; in the experiment with ACHN renal, 114%; in the experiment on A498 renal it was 83%. In addition, the growth in the experiment with CCRF-CEM leukemia was 108%; in the experiment on MOLT-4 leukemia, 93.2%; in the experiment on RPMI-8226 leukemia it was 94.5%; with OVCAR-8 ovarian it was 98%; with OVCAR-5 ovarian, 112%; with OVCAR-4 ovarian, 95.8%. Further, the growth is 113% in the experiment on SK-OV-3 ovarian, 105% in the experiment on IGROV1 ovarian, 158% with OVCAR-3 ovarian and 98% in the experiment with NCI/ADR-RES ovarian.
For `Cc1ccc(NC(=S)NNC(=S)Nc2ccc(C)cc2)cc1`, the growth was 66.1% in the experiment with SK-MEL-2 melanoma; 92.7% in the experiment with EKVX NSCLC; 68.1% with SN12C renal; 86.7% in the experiment on TK-10 renal; 77.1% in the experiment on ACHN renal; 67.8% with CAKI-1 renal. The growth with A498 renal was 73.4%; with MOLT-4 leukemia, 45.3%; in the experiment on OVCAR-8 ovarian, 76%; with OVCAR-5 ovarian, 89.1%; in the experiment on SK-OV-3 ovarian, 59.7%; with OVCAR-3 ovarian, 64.5%. In addition, the growth in the experiment with HS 578T breast was 78.4%; in the experiment on NCI/ADR-RES ovarian, 31.7%.
Take `COc1cc(C2C(C#N)=C(N)Oc3cc(O)ccc32)cc(OC)c1OC` (centres undefined): the growth was 23.4% in the experiment with SK-MEL-2 melanoma; 55.3% with EKVX NSCLC; 35.9% with SN12C renal; 43% with UO-31 renal; 51.8% in the experiment on ACHN renal; 30.7% in the experiment with CAKI-1 renal. The growth in the experiment with A498 renal was -5.59% (active); with CCRF-CEM leukemia it was 8.88% (active); with MOLT-4 leukemia, 6.05% (active); with RPMI-8226 leukemia, 15.5%; with OVCAR-8 ovarian it was 34.4%; with OVCAR-5 ovarian, 35.5%. The growth was 49.7% with OVCAR-4 ovarian; 44.2% with SK-OV-3 ovarian; 34.9% in the experiment with IGROV1 ovarian; -38.2% (active) with OVCAR-3 ovarian; 20% in the experiment with HS 578T breast; 38.4% in the experiment with NCI/ADR-RES ovarian.
